Jurkat NFkB inh: inhibitors of the PMA/ionomycin-induced NF-kB reporter in Jurkat cells. inhibition, % at 4 µM. actives 0.53% (n = 330,000). PMA/ionomycin-induced NF-kB luciferase reporter, luminescence. AID 435003; in the data active = inhibition above about 50%
Gli-Sufu block: blocks Gli-Sufu signaling in a luciferase reporter | AID 588413 | actives 0.74% (n = 340,000) | inhibition, % at 5 µM | Sufu-KO-LIGHT fibroblasts, Gli luciferase reporter luminescence;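 active = inhibition above about 55%, limit read from the data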;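 note: 0% = DMSO-treated cells and 100% = wells with medium but no cells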
aSyn 5UTR inh: MLPCN primary screen, SNCA 5' untranslated region; actives 0.82% (n = 300,000); alpha-synuclein 5'UTR reporter, inhibitor activity; inhibition, % (tested at 7.5 µM); in the data active = inhibition above about 60%; inconclusive = no clear call, values can overlap the other calls;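 note: H4 neuroglioblastoma cells stably carrying SNCA 5'UTR luciferase fusion; 0% = DMSO wells and 100% = positive control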
KLF5 inh: inhibitors of KLF5 expression; DLD-1 KLF5 promoter-luciferase reporter, luminescence; inhibition, % at 5 µM; actives 0.23% (n = 290,000); AID 1700;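 active = inhibition above a per-plate limit of that plate's mean compound inhibition plus 3 SD, cut at about 60% in these data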;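 note: 0% = DMSO wells and 100% = LY294002 at 200 µM; higher means less KLF5 promoter-driven luciferase light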
Mdm2-MdmX inh: inhibitors of human Mdm2/MdmX interaction | SaOS-2 split-luciferase Mdm2/MdmX complementation, luminescence | inhibition, % at 8 µM | actives 3% (n = 330,000) | O15151+Q00987;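 active = inhibition of at least 50% at 8 µM in the primary screen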
Target sequence (O15151 whole entry, looked up): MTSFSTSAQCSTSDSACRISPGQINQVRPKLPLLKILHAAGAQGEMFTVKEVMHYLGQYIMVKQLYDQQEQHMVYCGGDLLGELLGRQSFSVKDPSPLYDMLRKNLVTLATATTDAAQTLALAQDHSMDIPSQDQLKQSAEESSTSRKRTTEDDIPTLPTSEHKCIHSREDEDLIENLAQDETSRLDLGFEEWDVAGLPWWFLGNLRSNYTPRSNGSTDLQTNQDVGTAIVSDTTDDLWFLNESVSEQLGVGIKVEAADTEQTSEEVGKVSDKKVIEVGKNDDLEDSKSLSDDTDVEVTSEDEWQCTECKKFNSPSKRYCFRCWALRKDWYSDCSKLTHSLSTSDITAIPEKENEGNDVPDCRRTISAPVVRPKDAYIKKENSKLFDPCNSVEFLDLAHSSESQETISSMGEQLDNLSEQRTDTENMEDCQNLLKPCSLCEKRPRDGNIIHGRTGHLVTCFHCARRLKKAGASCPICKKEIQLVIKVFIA
Target sequence (Q00987 whole entry, looked up): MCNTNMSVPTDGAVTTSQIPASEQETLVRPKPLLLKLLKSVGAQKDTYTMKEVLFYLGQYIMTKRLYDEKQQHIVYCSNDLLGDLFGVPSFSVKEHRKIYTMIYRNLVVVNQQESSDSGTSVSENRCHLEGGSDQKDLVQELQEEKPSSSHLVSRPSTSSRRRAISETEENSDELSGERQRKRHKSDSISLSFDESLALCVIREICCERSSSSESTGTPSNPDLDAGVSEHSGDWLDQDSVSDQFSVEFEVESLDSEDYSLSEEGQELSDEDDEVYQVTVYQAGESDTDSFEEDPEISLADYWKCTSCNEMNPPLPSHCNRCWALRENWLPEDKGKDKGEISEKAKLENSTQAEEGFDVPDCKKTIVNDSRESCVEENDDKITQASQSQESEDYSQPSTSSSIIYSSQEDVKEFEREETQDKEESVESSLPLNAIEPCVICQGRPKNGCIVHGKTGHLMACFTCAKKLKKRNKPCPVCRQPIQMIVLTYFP
697 NFkB inh: lowers PMA/ionomycin-induced NF-kB signal in 697 B cells; 697 B-cell NF-kB luciferase reporter, 16 h; inhibition, % at 4 µM; actives 0.33% (n = 330,000); AID 435022; in the data active = inhibition above about 35%
Mdm2-MdmX conf: human Mdm2/MdmX binding inhibition, confirmed; shares compounds with Mdm2-MdmX inh; luminescent assay; inhibition, % at 8 µM; actives 55% (n = 10,000); in the data active = inhibition above about 40%
FLuc counter: full-length luciferase inhibition in Mdm2/MdmX counter-screen; shares compounds with Mdm2-MdmX inh; SaOS-2 full-length luciferase counterscreen, luminescence; inhibition, % at 8 µM; actives 77% (n = 6,200);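 active = mean inhibition at 8 µM reaching about 37%, which flags the compound as non-specific, limit read from the data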;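 note: p53-null SaOS-2 cells with luciferase driven by a doxycycline-inducible promoter; compound on cells about two nights before reading with doxycycline added after day one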
Active calls of the source: *; ? = inconclusive; / = not tested or not shown. Most compounds without a hit are left out; they make up all but 4.1% or so of the library.

SMILES	Jurkat NFkB inh	Gli-Sufu block	aSyn 5UTR inh	KLF5 inh	Mdm2-MdmX inh	697 NFkB inh	Mdm2-MdmX conf	others
Cc1ccc(S(=O)(=O)N2CCOCC2)cc1C(=O)Nc1nc(-c2ccccn2)cs1	24	16	/	/	76*	-18	65*	FLuc counter=30
O=S(=O)(c1ccc(F)cc1)N1CCC2(CC1)OCCN2S(=O)(=O)c1cccs1	7	0	-6	/	18	14	/
O=C(N/N=C/c1sc(N2CCOCC2)nc1-c1ccccc1)c1ccccc1Cl	35	0	14	-49	-3	27	/
CCN1C(=O)[C@H]2[C@@H](c3ccc(-c4ccccc4)cc3)N3CCC[C@@]3(C(=O)OC)[C@H]2C1=O	-20	-7	-24	/	-12	-6	/
COC(=O)N/N=C/c1cn(CCOc2ccccc2OC)c2ccccc12	4	6	11	-25	21	11	/
COc1ccc(NC(=O)c2oc3ccc(S(=O)(=O)N4CCC5(CC4)OCCO5)cc3c2C)cc1	5	13	-44	-12	71*	7	35
Cc1cc([N+](=O)[O-])ccc1NC(=O)c1csc(C)c1C	-137	-36	-98	-176	-88	-94	/
Cc1ccc(-c2cc(-c3ccccc3)nc(Cl)n2)cc1	1	-7	-72	-3	11	-20	/
CCN(C(=O)COC(=O)c1cc([N+](=O)[O-])ccc1N1CCOCC1)c1ccccc1	19	6	/	/	7	-10	/
Cc1ccc2oc(=O)c3cnn(CC(=O)Nc4cc(-c5cccc(F)c5)no4)c3c2c1	7	8	1	-2	74*	2	10
CCOc1ccc(Oc2c(/C=N/NC(=O)COc3ccccc3OC)c(C)nn2-c2ccccc2)cc1	4	37	14	-5	56*	-12	1
Cc1ccc(S(=O)(=O)NCc2ccc(C(=O)NCCCN3CCC(Cc4ccccc4)CC3)cc2)cc1	20	24	-9	-28	75*	-9	42*	FLuc counter=43*
O=C1C=C(c2ccc(F)nc2)C[C@@H](c2ccc3c(c2)OCO3)C1	9	-2	/	/	22	13	/
COc1ccc2oc(C)c(C(=O)c3ccccc3)c2c1	8	-3	-10	/	1	4	/
COc1ccc(Br)cc1CN1CCN(Cc2c[nH]c3ccccc23)CC1	15	13	-18	-36	69*	15	39	FLuc counter=83*
CCOC(=O)CNC(=S)N(CCCN1CCN(C)CC1)Cc1cccs1	-9	10	-7	-33	12	-2	/
Cc1ccc(CONC(=O)c2ccc(OC(F)F)cc2)cc1	-10	23	-4	-2	-7	-5	/
Cc1cc(C)c2sc(NNC(=O)c3ccc(S(=O)(=O)N4CCc5ccccc5C4)cc3)nc2c1	29	26	77*	34	83*	-47	85*	FLuc counter=42*
C#CCOCCOCCOCCNc1nc(N2CCN(C(=O)CCCCCCCCCCNC(=O)Cn3cc(C[C@@H](C)O)nn3)CC2)nc(N2CCN(C(=O)CCCCCCCCCCNC(=O)[C@H](CCCCN)n3cc(C[C@@H](C)CC)nn3)CC2)n1	28	12	/	/	93*	-17	55*	FLuc counter=55*
Cc1cc(Cl)ccc1NC(=O)CCC(=O)N/N=C/c1cc([N+](=O)[O-])ccc1O	-2	5	8	2	62*	-10	17
COc1ccc(CNc2ncnc3cc(Cl)ccc23)cc1OC	/	25	19	2	/	/	/
O=C(N/N=C/c1ccc(N2CCCCC2)o1)C(O)(c1ccccc1)c1ccccc1	11	/	-17	0	9	9	/
O=c1[nH]c2ccccc2c2oc(CCl)nc12	9	6	-34	5	78*	-9	52*	FLuc counter=54*
Cc1cccc(Nc2nnc(SCC(=O)NC(=O)Nc3ccc4c(c3)OCCO4)s2)c1	7	-4	-95	-18	91*	21	24
COc1cc(S(=O)(=O)n2cnc3ccccc32)ccc1Br	-29	2	-10	-62	-5	13	/
SMILES	Jurkat NFkB inh	Gli-Sufu block	aSyn 5UTR inh	KLF5 inh	Mdm2-MdmX inh	697 NFkB inh	Mdm2-MdmX conf	others
COCCNC(=O)NC(=O)CN1C(=O)NC(Cc2c[nH]c3ccccc23)C1=O (stereo not given)	-6	-7	4	-6	-12	-2	/
O=C(O)CCCNC(=O)Cc1ccccc1	2	4	-6	-26	6	18	/
O=C(NCc1nnc2c(C(F)(F)F)cc(Cl)cn12)c1cccs1	4	28	-13	-21	11	5	/
CC(C)N1C(=O)/C(=C\c2nc3ccccc3c(=O)n2-c2ccccc2)c2ccccc21	/	9	-31	14	/	/	/
N/C(=N\OC(=O)C(c1ccccc1)c1ccccc1)c1cccnc1	-6	-1	6	7	52*	4	9
O=C(CSc1nnc(-c2cccnc2)o1)Nc1cccc(Cl)c1	-11	-3	-119	-25	-12	1	/
Cc1onc(-c2ccccc2)c1C(=O)OCC(=O)NC(C)c1ccc(Cl)cc1 (stereo not given)	12	0	/	/	-27	14	/
COc1cc([N+](=O)[O-])cc(/C=N/NC(=O)c2ccc(C)nc2)c1O	-20	-3	18	15	67*	-19	54*	FLuc counter=81*
Cc1ccc(C)c(N2CCN(CCCNC(=O)Cn3cccc3C(=O)c3ccccc3)CC2)c1	13	32	3	-19	59*	4	24
COc1ccc(N(C(=O)c2ccncc2)S(=O)(=O)c2ccccc2)cc1	8	-4	-15	-4	18	4	/
COc1ccc(C2c3[nH]c4ccccc4c3C[C@H]3C(=O)N(C4CCN(Cc5ccccc5)CC4)CC(=O)N23)cc1OC (stereo not given in full)	7	11	6	-7	27	11	/
O=C(NCCC1CCCCN1S(=O)(=O)c1ccccc1)C(=O)NCc1ccncc1 (stereo not given)	-10	45	30	/	-20	34	/
CC(C)C(=O)NNC(=O)c1c(O)c2ccccc2[nH]c1=O	3	-2	4	-30	-12	7	/
Cc1cccc2cc(C#N)c(N3CCN(C)CC3)nc12	-7	15	12	-27	54*	4	7
CCOC(=O)N1CCN(S(=O)(=O)c2cc(-c3nn4c(C)nnc4c4ccccc34)ccc2C)CC1	6	0	8	-12	59*	24	6
Cc1cc(C)c(S(=O)(=O)N2CCN(S(=O)(=O)N3CCOCC3)CC2)c(C)c1	9	-7	8	-15	32	0	/
